Assay in all cases: DAPPL (digital affinity profiling via proximity ligation, sequencing); 10 mM Tris-HCl pH 7.5, 50 mM NaCl, 1 mM DTT, 4% glycerol, room temperature, 30 min; GST-TFs on glutathione beads, 16-mer random dsDNA library, 0.1% formaldehyde crosslink after washing; high values mean tight binding
The target in one experiment is T1, FEV (Homo sapiens, UniProt Q99581 1-238).
T1 sequence: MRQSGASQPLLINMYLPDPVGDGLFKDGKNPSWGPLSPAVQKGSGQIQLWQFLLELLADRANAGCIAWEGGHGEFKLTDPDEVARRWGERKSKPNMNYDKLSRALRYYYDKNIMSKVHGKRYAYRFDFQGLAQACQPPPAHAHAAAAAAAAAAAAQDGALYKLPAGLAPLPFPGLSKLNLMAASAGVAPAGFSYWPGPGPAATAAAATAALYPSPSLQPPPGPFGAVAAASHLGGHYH
Particulars: protein: recombinant; tags: N-terminal GST; dsDNA, one strand shown. Put shortly: (§1)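 Pools of DNA-barcoded human transcription factors, expressed in yeast as GST fusions on glutathione beads and combined with a tag-only sample, were incubated with 200 nmole of a 16-mer random double-stranded DNA library. Incubation took 30 min at room temperature in Tris/NaCl/DTT/glycerol buffer and was followed by washing, 0.1% formaldehyde crosslinking, proximity ligation (BsaI/T4 ligase, 1 h, 37 °C), PCR amplification and sequencing on an Illumina NextSeq500. Binding signal is the ratio of a hexamer's read frequency for a factor to its frequency for the tag-only sample.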

The target of the next experiment is ETV5 (Homo sapiens, UniProt P41161 1-510). Particulars: protein: recombinant; tags: N-terminal GST; dsDNA, one strand shown. Put shortly:
as §1

In another experiment the target is HSF1 (Homo sapiens, UniProt Q00613 1-529). Particulars: protein: recombinant; tags: N-terminal GST; chain copies: 3; dsDNA, one strand shown. Put shortly:
as §1

In a further experiment the target is T2, SPIC (Homo sapiens, UniProt Q8N5J4 1-248).
T2 sequence: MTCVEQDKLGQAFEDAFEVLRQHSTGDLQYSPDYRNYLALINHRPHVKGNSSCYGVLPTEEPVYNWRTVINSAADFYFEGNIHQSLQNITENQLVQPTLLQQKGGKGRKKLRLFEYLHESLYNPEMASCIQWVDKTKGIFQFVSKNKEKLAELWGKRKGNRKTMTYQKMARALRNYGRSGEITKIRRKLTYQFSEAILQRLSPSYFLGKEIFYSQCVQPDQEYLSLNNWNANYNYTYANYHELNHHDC
Particulars: protein: recombinant; tags: N-terminal GST; dsDNA, one strand shown. The essentials: as §1

The next experiment concerns the target ELF4 (Homo sapiens, UniProt Q99607 1-663). Particulars: protein: recombinant; tags: N-terminal GST; dsDNA, one strand shown. The essentials: as §1
For the next experiment, the target named is T3, ELK4 (Homo sapiens, UniProt P28324-2 1-405).
T3 sequence: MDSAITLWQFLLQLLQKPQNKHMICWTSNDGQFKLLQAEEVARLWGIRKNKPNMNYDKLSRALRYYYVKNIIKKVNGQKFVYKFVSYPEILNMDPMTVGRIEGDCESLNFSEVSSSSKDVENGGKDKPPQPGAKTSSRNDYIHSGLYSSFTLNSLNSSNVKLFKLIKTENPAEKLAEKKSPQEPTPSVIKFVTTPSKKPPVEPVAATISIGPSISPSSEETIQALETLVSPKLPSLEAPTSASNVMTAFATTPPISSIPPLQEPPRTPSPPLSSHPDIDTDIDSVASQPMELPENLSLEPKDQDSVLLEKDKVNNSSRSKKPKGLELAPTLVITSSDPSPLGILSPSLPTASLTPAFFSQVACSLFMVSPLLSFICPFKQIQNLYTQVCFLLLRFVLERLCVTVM
The settings on record: protein: recombinant; tags: N-terminal GST; dsDNA, one strand shown. Put shortly: as §1

The next experiment addresses T4, ETV2 (Homo sapiens, UniProt O00321 1-342).
T4 sequence: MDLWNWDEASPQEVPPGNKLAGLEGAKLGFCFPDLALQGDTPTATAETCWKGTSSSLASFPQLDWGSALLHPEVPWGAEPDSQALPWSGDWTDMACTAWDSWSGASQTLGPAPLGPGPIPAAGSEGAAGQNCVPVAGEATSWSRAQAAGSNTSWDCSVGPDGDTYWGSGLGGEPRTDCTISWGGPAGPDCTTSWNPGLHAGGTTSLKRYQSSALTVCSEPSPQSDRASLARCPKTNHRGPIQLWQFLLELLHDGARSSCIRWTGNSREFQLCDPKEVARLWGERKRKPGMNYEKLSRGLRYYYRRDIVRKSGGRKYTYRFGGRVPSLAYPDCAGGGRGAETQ
The settings on record: protein: recombinant; tags: N-terminal GST; dsDNA, one strand shown. The essentials: as §1

Another experiment addresses T5, ELF3 (Homo sapiens, UniProt P78545 1-371).
T5 sequence: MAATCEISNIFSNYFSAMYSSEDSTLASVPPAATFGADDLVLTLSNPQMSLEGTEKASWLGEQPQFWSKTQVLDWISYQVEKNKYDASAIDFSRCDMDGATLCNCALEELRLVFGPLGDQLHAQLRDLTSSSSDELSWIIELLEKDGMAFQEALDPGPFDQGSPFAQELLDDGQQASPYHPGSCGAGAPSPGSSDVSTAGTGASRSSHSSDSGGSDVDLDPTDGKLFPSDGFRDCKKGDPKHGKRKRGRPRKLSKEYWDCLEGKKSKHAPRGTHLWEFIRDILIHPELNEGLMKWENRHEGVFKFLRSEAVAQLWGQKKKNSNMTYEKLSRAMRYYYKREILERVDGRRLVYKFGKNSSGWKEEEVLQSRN
Particulars: protein: recombinant; tags: N-terminal GST; dsDNA, one strand shown. The essentials: as §1

For another experiment, the target named is CRX (Homo sapiens, UniProt O43186 1-299). The settings on record: protein: recombinant; tags: N-terminal GST; dsDNA, one strand shown. Put shortly: as §1
Sequence of CRX (O43186 whole entry): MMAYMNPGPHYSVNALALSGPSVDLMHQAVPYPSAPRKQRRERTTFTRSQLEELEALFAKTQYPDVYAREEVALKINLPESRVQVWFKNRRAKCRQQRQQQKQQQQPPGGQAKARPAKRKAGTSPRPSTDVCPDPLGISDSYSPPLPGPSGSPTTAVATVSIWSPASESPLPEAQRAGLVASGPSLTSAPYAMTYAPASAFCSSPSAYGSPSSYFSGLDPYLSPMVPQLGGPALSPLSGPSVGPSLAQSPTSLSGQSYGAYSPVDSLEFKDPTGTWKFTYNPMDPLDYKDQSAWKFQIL
The target of the next experiment is ETV1 (Homo sapiens, UniProt P50549 1-477). Particulars: protein: recombinant; tags: N-terminal GST; dsDNA, one strand shown. Put shortly: as §1
Sequence of ETV1 (P50549 whole entry): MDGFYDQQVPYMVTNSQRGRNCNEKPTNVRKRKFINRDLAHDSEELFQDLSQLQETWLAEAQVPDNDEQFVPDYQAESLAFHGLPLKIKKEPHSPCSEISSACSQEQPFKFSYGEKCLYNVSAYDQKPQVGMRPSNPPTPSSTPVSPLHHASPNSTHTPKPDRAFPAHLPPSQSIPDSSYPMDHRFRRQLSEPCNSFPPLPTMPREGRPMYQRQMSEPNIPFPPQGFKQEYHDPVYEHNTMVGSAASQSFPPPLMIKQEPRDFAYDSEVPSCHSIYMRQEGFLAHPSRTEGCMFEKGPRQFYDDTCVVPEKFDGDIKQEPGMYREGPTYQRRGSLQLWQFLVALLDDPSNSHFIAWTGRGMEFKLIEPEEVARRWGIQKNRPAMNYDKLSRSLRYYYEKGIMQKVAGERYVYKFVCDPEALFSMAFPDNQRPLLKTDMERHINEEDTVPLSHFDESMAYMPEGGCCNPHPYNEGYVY
The next experiment concerns the target T6, ERF (Homo sapiens, UniProt P50548 1-548).
T6 sequence: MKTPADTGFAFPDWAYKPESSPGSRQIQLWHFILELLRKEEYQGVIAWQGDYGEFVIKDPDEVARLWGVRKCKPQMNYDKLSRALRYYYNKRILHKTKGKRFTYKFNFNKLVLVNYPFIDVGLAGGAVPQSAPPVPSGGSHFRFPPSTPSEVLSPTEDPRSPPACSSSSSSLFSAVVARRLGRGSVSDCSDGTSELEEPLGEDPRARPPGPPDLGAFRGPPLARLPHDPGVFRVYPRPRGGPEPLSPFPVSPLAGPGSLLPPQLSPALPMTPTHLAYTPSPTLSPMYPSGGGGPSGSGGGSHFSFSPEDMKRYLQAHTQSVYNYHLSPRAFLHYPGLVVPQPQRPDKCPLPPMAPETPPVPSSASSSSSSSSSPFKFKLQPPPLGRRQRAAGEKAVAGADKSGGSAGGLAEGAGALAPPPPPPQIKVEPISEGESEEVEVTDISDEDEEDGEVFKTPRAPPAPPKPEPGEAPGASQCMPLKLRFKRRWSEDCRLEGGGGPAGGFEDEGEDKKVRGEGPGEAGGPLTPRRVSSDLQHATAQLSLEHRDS
Particulars: protein: recombinant; tags: N-terminal GST; dsDNA, one strand shown. The essentials: as §1

A further experiment deals with T7, ETV3L (Homo sapiens, UniProt Q6ZN32 1-361).
T7 sequence: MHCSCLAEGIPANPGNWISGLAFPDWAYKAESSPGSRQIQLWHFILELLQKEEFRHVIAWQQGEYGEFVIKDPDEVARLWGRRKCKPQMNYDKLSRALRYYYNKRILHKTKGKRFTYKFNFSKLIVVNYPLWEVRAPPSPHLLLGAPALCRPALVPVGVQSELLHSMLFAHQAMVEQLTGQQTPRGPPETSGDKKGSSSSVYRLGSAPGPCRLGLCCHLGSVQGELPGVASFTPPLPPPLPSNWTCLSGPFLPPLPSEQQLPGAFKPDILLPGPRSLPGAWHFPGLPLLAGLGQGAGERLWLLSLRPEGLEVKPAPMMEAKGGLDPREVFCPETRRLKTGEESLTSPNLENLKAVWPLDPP
The settings on record: protein: recombinant; tags: N-terminal GST; dsDNA, one strand shown. The essentials:
as §1

A further experiment concerns the target T8, ETS2 (Homo sapiens, UniProt P15036 1-469).
T8 sequence: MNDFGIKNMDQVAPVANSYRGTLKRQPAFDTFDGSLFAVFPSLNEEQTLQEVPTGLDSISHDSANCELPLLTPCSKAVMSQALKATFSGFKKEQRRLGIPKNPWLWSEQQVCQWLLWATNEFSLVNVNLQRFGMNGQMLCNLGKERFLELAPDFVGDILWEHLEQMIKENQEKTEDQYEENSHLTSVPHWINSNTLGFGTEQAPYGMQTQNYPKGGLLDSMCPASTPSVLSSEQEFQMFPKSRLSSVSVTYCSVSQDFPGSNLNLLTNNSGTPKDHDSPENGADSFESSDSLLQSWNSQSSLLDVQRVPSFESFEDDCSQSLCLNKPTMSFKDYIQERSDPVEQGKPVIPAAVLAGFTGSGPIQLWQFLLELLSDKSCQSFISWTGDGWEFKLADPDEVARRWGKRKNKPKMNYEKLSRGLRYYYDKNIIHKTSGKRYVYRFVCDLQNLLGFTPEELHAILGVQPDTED
The settings on record: protein: recombinant; tags: N-terminal GST; dsDNA, one strand shown. Put shortly:
as §1

The target in the next experiment is T9, SPDEF (Homo sapiens, UniProt O95238 1-335).
T9 sequence: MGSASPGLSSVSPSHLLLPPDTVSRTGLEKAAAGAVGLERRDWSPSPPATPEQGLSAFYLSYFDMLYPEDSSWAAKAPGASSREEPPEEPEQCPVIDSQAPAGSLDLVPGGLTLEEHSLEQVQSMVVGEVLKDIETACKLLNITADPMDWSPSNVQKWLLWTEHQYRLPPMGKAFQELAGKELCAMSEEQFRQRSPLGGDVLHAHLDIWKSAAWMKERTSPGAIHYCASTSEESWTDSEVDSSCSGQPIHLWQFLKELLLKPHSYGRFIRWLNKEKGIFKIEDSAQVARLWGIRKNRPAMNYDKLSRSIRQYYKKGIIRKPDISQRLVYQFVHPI
The settings on record: protein: recombinant; tags: N-terminal GST; dsDNA, one strand shown. Put shortly: as §1

The next experiment deals with T10, ETV7 (Homo sapiens, UniProt Q9Y603 1-341).
T10 sequence: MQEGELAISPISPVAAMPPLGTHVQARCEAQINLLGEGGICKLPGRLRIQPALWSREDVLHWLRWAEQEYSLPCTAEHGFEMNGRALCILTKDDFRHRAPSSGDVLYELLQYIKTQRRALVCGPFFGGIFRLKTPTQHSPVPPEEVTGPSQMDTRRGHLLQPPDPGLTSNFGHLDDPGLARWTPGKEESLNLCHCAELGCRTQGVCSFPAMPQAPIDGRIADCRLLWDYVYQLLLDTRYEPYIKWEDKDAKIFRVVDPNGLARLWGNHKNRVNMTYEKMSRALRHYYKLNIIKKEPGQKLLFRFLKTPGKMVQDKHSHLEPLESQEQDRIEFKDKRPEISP
Particulars: protein: recombinant; tags: N-terminal GST; dsDNA, one strand shown. The essentials: as §1

A further experiment deals with T11, ELF5 (Homo sapiens, UniProt Q9UKW6-2 1-255).
T11 sequence: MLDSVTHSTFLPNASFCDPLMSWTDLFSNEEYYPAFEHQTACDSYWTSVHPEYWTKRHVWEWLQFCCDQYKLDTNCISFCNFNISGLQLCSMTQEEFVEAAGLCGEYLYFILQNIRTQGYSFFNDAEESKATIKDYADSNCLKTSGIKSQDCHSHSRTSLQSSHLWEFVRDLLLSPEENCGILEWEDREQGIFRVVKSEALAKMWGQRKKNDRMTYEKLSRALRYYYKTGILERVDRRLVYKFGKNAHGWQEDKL
The settings on record: protein: recombinant; tags: N-terminal GST; dsDNA, one strand shown. The essentials: as §1

The next experiment concerns the target T12, ETV3 (Homo sapiens, UniProt P41162-2 1-143).
T12 sequence: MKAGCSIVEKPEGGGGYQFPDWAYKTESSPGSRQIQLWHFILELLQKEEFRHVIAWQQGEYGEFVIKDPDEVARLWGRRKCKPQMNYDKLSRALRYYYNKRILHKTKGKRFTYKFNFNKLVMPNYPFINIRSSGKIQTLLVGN
The settings on record: protein: recombinant; tags: N-terminal GST; dsDNA, one strand shown. Put shortly: as §1

For a further experiment, the target named is ETV6 (Homo sapiens, UniProt P41212 1-452). Particulars: protein: recombinant; tags: N-terminal GST; dsDNA, one strand shown. The essentials: as §1
Sequence of ETV6 (P41212 whole entry): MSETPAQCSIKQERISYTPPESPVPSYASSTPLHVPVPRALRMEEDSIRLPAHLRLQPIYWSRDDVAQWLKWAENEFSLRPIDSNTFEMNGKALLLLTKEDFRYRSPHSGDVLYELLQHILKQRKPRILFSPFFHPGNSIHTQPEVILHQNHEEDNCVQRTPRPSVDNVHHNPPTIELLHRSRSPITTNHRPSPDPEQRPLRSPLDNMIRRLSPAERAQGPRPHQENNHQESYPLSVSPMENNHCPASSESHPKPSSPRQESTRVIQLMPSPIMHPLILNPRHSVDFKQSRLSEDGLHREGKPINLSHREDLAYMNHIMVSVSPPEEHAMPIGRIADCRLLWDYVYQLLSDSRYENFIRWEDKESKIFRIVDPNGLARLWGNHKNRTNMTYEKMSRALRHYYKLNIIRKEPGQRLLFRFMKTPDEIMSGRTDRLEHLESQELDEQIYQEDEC

Sequence of HSF1 (Q00613 whole entry): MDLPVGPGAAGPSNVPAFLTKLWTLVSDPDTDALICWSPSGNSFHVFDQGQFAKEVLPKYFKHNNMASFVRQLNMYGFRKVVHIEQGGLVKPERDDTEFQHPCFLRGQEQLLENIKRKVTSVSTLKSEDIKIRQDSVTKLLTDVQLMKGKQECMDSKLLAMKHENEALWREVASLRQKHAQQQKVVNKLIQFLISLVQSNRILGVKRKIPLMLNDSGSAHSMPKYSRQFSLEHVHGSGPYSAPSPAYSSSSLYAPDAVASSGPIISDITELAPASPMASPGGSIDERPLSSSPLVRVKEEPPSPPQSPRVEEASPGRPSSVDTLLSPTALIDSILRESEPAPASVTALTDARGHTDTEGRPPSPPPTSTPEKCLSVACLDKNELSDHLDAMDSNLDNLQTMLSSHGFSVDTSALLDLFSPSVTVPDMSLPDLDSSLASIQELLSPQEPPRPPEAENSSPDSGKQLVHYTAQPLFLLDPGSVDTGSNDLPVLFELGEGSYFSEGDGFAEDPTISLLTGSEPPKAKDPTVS
Sequence of ETV5 (P41161 whole entry): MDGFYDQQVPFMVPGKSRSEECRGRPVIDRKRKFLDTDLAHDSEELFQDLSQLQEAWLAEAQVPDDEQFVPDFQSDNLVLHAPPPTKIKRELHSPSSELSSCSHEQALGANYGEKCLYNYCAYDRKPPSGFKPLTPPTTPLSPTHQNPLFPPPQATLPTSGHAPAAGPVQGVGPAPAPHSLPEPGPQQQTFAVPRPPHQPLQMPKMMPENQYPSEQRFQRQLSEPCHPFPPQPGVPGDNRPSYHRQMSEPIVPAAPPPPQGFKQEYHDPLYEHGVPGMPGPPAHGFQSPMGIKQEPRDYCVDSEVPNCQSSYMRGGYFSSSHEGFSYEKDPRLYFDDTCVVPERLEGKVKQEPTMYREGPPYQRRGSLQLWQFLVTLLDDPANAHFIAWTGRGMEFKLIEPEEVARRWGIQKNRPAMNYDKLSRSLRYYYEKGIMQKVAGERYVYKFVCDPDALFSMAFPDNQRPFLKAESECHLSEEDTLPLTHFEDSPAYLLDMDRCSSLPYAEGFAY
Sequence of ELF4 (Q99607 whole entry): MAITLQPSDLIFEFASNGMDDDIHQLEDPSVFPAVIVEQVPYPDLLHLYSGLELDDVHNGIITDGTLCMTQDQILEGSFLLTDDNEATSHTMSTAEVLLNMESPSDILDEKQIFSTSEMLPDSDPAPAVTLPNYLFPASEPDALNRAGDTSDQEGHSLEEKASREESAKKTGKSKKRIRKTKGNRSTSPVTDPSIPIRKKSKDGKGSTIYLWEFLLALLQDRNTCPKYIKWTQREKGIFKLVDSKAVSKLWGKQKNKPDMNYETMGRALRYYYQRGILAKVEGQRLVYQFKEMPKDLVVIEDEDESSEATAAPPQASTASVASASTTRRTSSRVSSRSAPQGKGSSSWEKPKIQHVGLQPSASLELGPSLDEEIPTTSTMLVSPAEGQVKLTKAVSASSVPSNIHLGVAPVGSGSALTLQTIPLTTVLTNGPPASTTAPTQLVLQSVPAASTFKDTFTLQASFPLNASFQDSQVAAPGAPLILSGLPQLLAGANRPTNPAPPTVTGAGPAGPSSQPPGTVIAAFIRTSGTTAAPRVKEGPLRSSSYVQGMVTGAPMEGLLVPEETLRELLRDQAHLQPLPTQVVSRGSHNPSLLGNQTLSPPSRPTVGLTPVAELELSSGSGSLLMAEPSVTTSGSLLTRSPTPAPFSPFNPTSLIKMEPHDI

In the case of CCCAAT, the binding signal with FEV was 1.27 fold enrichment (6-mer frequency, TF over GST control); in the experiment with ETV5, 1.34 fold enrichment (6-mer frequency, TF over GST control); with HSF1, 1.1 fold enrichment (6-mer frequency, TF over GST control); with SPIC, 1.27 fold enrichment (6-mer frequency, TF over GST control); with ELF4 it was 1.32 fold enrichment (6-mer frequency, TF over GST control); with ELK4, 1.24 fold enrichment (6-mer frequency, TF over GST control). In addition, the binding signal with ETV2 was 1.3 fold enrichment (6-mer frequency, TF over GST control); with ELF3 it was 1.32 fold enrichment (6-mer frequency, TF over GST control); in the experiment with CRX, 1.19 fold enrichment (6-mer frequency, TF over GST control); with ETV1 it was 1.19 fold enrichment (6-mer frequency, TF over GST control); with ERF, 1.18 fold enrichment (6-mer frequency, TF over GST control); with ETV3L it was 1.27 fold enrichment (6-mer frequency, TF over GST control). In addition, the binding signal with ETS2 is 1.22 fold enrichment (6-mer frequency, TF over GST control); with SPDEF it was 1.29 fold enrichment (6-mer frequency, TF over GST control); with ETV7 it was 1.15 fold enrichment (6-mer frequency, TF over GST control); with ELF5 it was 1.23 fold enrichment (6-mer frequency, TF over GST control); in the experiment with ETV3, 1.18 fold enrichment (6-mer frequency, TF over GST control); with ETV6 it was 1.28 fold enrichment (6-mer frequency, TF over GST control).

The values above are taken from article PMC7862700, “An all-to-all approach to the identification of sequence-specific readers for epigenetic DNA modifications on cytosine”.
